PubChem BioAssay (NCI)
The panel holds about 79,000 compounds, 15% with a hit somewhere; the sample as a whole holds those more often. A number with no mark means an inactive call. The source made the active and inactive calls. Rule as the data show it: active = growth inhibition above about 70%; inactive = the rest.

Assay: NCI Yeast Anticancer Drug Screen. Data for the sgs1 mgt1 strain (AID 161);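 also: 0% = growth of cultures given vehicle only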
Details: S. cerevisiae sgs1 mgt1 strain, stronger effect = higher value
Protocol: Growth inhibition of yeast strains with defined genetic alterations is measured as a screen for potential anti-cancer activity. Selected strains with alterations in DNA damage repair or cell cycle control were exposed to compounds and growth inhibition was measured relative to vehicle treated controls. The strain used in this assay is sgs1 mgt1

[1] = at 5.0 µM (retest, dose inferred, filed as 0.5)
[2] = at 50.0 µM (retest, dose inferred, filed as 5.0)

| Structure (SMILES) | growth inhibition [1] | growth inhibition [2] | growth inhibition (at 50.0 µM) |
| --- | --- | --- | --- |
| CCCC1(C)C(C#N)(C#N)C1(C#N)C#N | 98% (active) | 99% (active) | 99.3% (active) |
| CC(C)(CN1CCCCC1)C(/C=C/c1ccc(Cl)c(Cl)c1)=N\NC(=O)N/N=C(/C=C/c1ccc(Cl)c(Cl)c1)C(C)(C)CN1CCCCC1 | 41% | 99% (active) | 92.8% (active) |
| COc1ccc2c(Cc3cc(Cl)ccc3O)cncc2c1O | -5% | 51% | 29.7% |
| CN(C(=O)c1ccccc1)C1(COC(=O)c2ccccc2)CCCCC1 | -25% | -11% | -2.75% |
| Cc1c(-c2ccccc2)ccnc1/C=N/NC(=S)Nc1ccccc1 | 4% | 88% (active) | 95.1% (active) |
| Cc1ccc(S(=O)(=O)Nn2c(S)c(C#N)c(-c3ccc([N+](=O)[O-])cc3)c(C#N)c2=O)cc1 | 24% | 78% (active) | 72.3% (active) |
| CCOC(=O)Nc1cc2c(cc1Br)-c1ccccc1C2O (configuration not stated) | -7% | 1% | 10.4% |
| Oc1c(Cl)ccc2cccnc12 | 91% (active) | 80% (active) | 94.1% (active) |
| CCN1CCC(O)(/C=C/c2ccccc2C)C(C(=O)/C=C/c2ccccc2C)C1 (configuration not stated) | 3% | 83% (active) | 99.4% (active) |
| CC1(C)OC2C(COC(c3ccccc3)(c3ccccc3)c3ccccc3)OC(n3cnc4c(N)ncnc43)C2O1 (configuration not stated) | 11% | 92% (active) | 18.6% |
| Cc1c(Cl)ccc2c(C(O)CNCc3ccccc3)cc(-c3ccc(Cl)cc3)nc12 (configuration not stated) | 66% | 92% (active) | 97.1% (active) |
| COC1=C(/C(=N/Nc2ccc([N+](=O)[O-])cc2[N+](=O)[O-])c2ccccc2)COC1=O | -3% | -7% | -8.25% |
| CC(=O)Oc1c2c(c(OC(C)=O)c3c1n(C(C)=O)c1ccccc1n3C(C)=O)n(C(C)=O)c1ccccc1n2C(C)=O | 34% | 34% | 79.7% (active) |
| CC(=O)OC1=C(CC(C)C)C(=O)c2ccccc2C1=O | 7% | 88% (active) | 78.6% (active) |
